Records with an inconclusive call do not appear. Values without a mark were called inactive. Active and inactive are the calls of the source. Calls come from the whole dose curve; as a rule, active = well fitted inhibition curve with a large enough effect; inconclusive = small, poorly fitted or top-dose-only effect; inactive = flat fitted curve, though single readings scatter.
% is set by controls: 0 for no effect and ±100 for the full control effect; potency is the fitted concentration of half-maximal effect.

One experiment is described as follows: Drug repurposing screens with cells derived from glioblastoma tumor samples (AID 1345199). Note: nearly all actives have a fitted effect of over 40% in size. The settings on record: GBM patient neurospheres viability, ATP luminescence, 48 h; at 45.9 µM (top of the series); tumour line D. A digest of the protocol: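 Primary testing used CD133+ neurospheres from four GBM patients, seven concentrations, 48 h exposure and ATP-based viability; confirmation added three slower-growing patient lines.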
Turning to `CC(=O)O[C@H]1CC[C@H]2[C@@H]3CCC4=CC(=O)CCC4=C3C=C[C@]12C`, the activity, negative = cell killing is -6.7%.

Take `O=P(O)(O)C(Cl)(Cl)P(=O)(O)O`: the activity, negative = cell killing was -11.3%.

As to `C=CCN=C=S`, the activity, negative = cell killing is -10.4%.

For the molecule `CC[N+](C)(CC)CCOC(=O)C(O)(c1ccccc1)c1ccccc1`, the activity, negative = cell killing is -2.57%.

In the case of `C[N+]1(C)CCCCC1COC(=O)C(O)(c1ccccc1)c1ccccc1` (centres undefined), the activity, negative = cell killing is -3.36%.

As to `COCC(C)N(C(=O)CCl)c1c(C)csc1C` (centres undefined), the activity, negative = cell killing was -11.3%.

As to `O=c1[nH]cc(N(CCCl)CCCl)c(=O)[nH]1`, the activity, negative = cell killing is -17.9%.

Turning to `CC(Cc1ccccc1)NC=O` (centres undefined), the activity, negative = cell killing is 2.52%.

`c1csc(C2(N3CCCCC3)CCCCC2)c1`: the activity, negative = cell killing was -7.27%.

As for `O=C(O)C(Cl)(Cl)Cl`, the activity, negative = cell killing is 4.24%.

Consider `O=C(CCl)c1ccc(Oc2ccc(C(=O)CCl)cc2)cc1`, for which the activity, negative = cell killing is -6.59%.

For the molecule `O=C1CN(O)C(c2ccccc2)=c2cc(Cl)ccc2=N1`, the activity, negative = cell killing is -10.4%.

Regarding `CCCCCCCCOC(=O)c1ccccc1C(=O)OCCCCCCCC`, the activity, negative = cell killing was 6.99%.

For `S=C=S`, the activity, negative = cell killing is -16.5%.

Turning to `C=CCN(C1=NCCN1)c1c(Cl)cccc1Cl`, the activity, negative = cell killing is -0.731%.

For the molecule `OC[C@@H](O)[C@H]1O[C@@H]2O[C@H](C(Cl)(Cl)Cl)O[C@@H]2[C@H]1O`, the activity, negative = cell killing was -2.86%.

`C=CCC1(C(C)CCC)C(=O)N=C(S)NC1=O` (centres undefined): the activity, negative = cell killing is -15.2%.

For the molecule `O=C1CCO1`, the activity, negative = cell killing was 6.37%.

On to `CCC/C=C/C=C/C(=O)O[C@H]1/C(=C/C(=O)OC)C[C@H]2C[C@H]([C@@H](C)O)OC(=O)C[C@H](O)C[C@@H]3C[C@H](OC(C)=O)C(C)(C)[C@](O)(C[C@@H]4C/C(=C/C(=O)OC)C[C@H](/C=C/C(C)(C)[C@]1(O)O2)O4)O3`, for which the activity, negative = cell killing was -24.1%.

With `CCCCNCC(O)c1ccc(O)cc1` (centres undefined), the activity, negative = cell killing is -0.799%.

`CCC1(c2ccccc2)C(=O)NC(=O)N(C(=O)c2ccccc2)C1=O` (centres undefined): the activity, negative = cell killing was -13.8%.

In the case of `O=C(NC(=O)c1c(F)cccc1F)Nc1ccc(Cl)c(Oc2ncc(C(F)(F)F)cc2Cl)c1`, the activity, negative = cell killing is -21.9%.

Turning to `N#CN`, the activity, negative = cell killing is -4.31%.

For `C#CC(C)(O)CC` (centres undefined), the activity, negative = cell killing was -11.4%.

The experiment is the same for the next values; noted with them: GBM patient neurospheres viability, ATP luminescence, 48 h; at 46.1 µM (top of the series); tumour line C.
Regarding `C[N+]1(C)[C@@H]2CC[C@H]1CC(OC(=O)c1c[nH]c3ccccc13)C2` (some centres undefined), the activity, negative = cell killing was -27.7%.

`CC(=O)O[C@H]1CC[C@H]2[C@@H]3CCC4=CC(=O)CCC4=C3C=C[C@]12C`: the activity, negative = cell killing is -16.1%.

Consider `O=P(O)(O)C(Cl)(Cl)P(=O)(O)O`, for which the activity, negative = cell killing was -5.59%.

In the case of `C=CCN=C=S`, the activity, negative = cell killing is 6.26%.

In the case of `C[N+]1(C)CCCCC1COC(=O)C(O)(c1ccccc1)c1ccccc1` (centres undefined), the activity, negative = cell killing is -16.5%.

Turning to `COCC(C)N(C(=O)CCl)c1c(C)csc1C` (centres undefined), the activity, negative = cell killing is -13.3%.

For the molecule `O=c1[nH]cc(N(CCCl)CCCl)c(=O)[nH]1`, the activity, negative = cell killing is -21.9%.

As for `CC(Cc1ccccc1)NC=O` (centres undefined), the activity, negative = cell killing is -28.9%.

With `c1csc(C2(N3CCCCC3)CCCCC2)c1`, the activity, negative = cell killing was -24.6%.

Turning to `O=C(O)C(Cl)(Cl)Cl`, the activity, negative = cell killing is 3.74%.

Consider `O=C(CCl)c1ccc(Oc2ccc(C(=O)CCl)cc2)cc1`, for which the activity, negative = cell killing is -8.36%.

In the case of `C[C@H]1CCC[C@H](O)CCCCCc2cc(O)cc(O)c2C(=O)O1`, the activity, negative = cell killing was 1.42%.

As to `O=C1CN(O)C(c2ccccc2)=c2cc(Cl)ccc2=N1`, the activity, negative = cell killing was -13.2%.

Consider `CCCCCCCCOC(=O)c1ccccc1C(=O)OCCCCCCCC`, for which the activity, negative = cell killing was -8.6%.

On to `S=C=S`, for which the activity, negative = cell killing was -10.7%.

`C=CCN(C1=NCCN1)c1c(Cl)cccc1Cl`: the activity, negative = cell killing is -15.8%.

For the molecule `OC[C@@H](O)[C@H]1O[C@@H]2O[C@H](C(Cl)(Cl)Cl)O[C@@H]2[C@H]1O`, the activity, negative = cell killing is -11.5%.

In the case of `C=CCC1(C(C)CCC)C(=O)N=C(S)NC1=O` (centres undefined), the activity, negative = cell killing was -10.6%.

`O=C1CCO1`: the activity, negative = cell killing was -10.3%.

Consider `CCCCNCC(O)c1ccc(O)cc1` (centres undefined), for which the activity, negative = cell killing was 1.33%.

For `CCC1(c2ccccc2)C(=O)NC(=O)N(C(=O)c2ccccc2)C1=O` (centres undefined), the activity, negative = cell killing is -23.5%.

In the case of `O=C(NC(=O)c1c(F)cccc1F)Nc1ccc(Cl)c(Oc2ncc(C(F)(F)F)cc2Cl)c1`, the activity, negative = cell killing is -19.8%.

Regarding `O=[N+]([O-])c1cc(I)c(O)c(I)c1`, the activity, negative = cell killing was -4.29%.

In the case of `c1ccc(C2(N3CCCC3)CCCCC2)cc1`, the activity, negative = cell killing is -27.4%.

For the molecule `N#CN`, the activity, negative = cell killing is -5.37%.

As to `C#CC(C)(O)CC` (centres undefined), the activity, negative = cell killing is -2.82%.

The same experiment, now with this note: GBM patient neurospheres viability, ATP luminescence, 48 h; tumour line A.
As for `Clc1ccc(C(Cn2ccnc2)OCc2csc3c(Cl)cccc23)c(Cl)c1` (centres undefined), the Potency is 12.6 µM (active).

On to `ClC1=C(Cl)[C@]2(Cl)[C@@H]3[C@H]4C[C@H]([C@@H]5O[C@H]45)[C@@H]3[C@@]1(Cl)C2(Cl)Cl`, for which the Potency was 11.2 µM (active).

For `C[C@H]1CCC[C@H](O)CCCCCc2cc(O)cc(O)c2C(=O)O1`, the Potency was 12.6 µM (active).

Consider `O=C1OC2(c3cc(Br)c(O)cc3Oc3c2cc(Br)c(O)[c]3[Hg])c2ccccc21` (centres undefined), for which the Potency was 14.1 µM (active).

Turning to `O=[N+]([O-])c1cc(I)c(O)c(I)c1`, the Potency is 25.1 µM (active).

Take `OC(c1ccccc1)(c1ccccc1)C1CN2CCC1CC2` (centres undefined): the Potency was 12.6 µM (active).

Take `CN1[C@@H]2CC[C@H]1CC(OC1c3ccccc3CCc3ccccc31)C2` (some centres undefined): the Potency is 5.62 µM (active).

`O=[N+]([O-])c1ccc(F)c([N+](=O)[O-])c1`: the Potency was 20 µM (active).

For `c1ccc(C2(N3CCCC3)CCCCC2)cc1`, the Potency was 11.2 µM (active).
